Shiga toxin inh – blocks Shiga toxin action in Vero cells; AID 2315; inhibition, % at 38.7 µM; Vero cells, Shiga toxin protein synthesis inhibition reporter; 290,000 tested, 9.2% active; in the data active = inhibition mostly above about 28%, no sharp cut-off; inactive = mostly below about 43%; note: 0% is about no effect
Pf growth 96h – P. falciparum growth inhibition at 96 hour, primary screen for plastid delayed-death inhibitors; P. falciparum luciferase reporter growth, 96 h; Potency, µM (top dose mostly 28.7 µM), inactives show at the highest dose activity change, negative = inhibition, actives largely listed as inhibitors; 320,000 tested, 6.9% active; AID 504834; note: potency is the fitted concentration of half-maximal effect; % is set by controls: 0 for no effect and ±100 for the full control effect
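96 h incubation, 37 C, 5% CO2, of luciferase-reporter P. falciparum-infected RBCs (2% hematocrit, 0.05% parasitemia final) with test compounds; endpoint luminescence.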
Cycloheximide cs – counter-screen for Shiga toxin inhibitors: cycloheximide protein synthesis inhibition; 300,000 tested, 12% active; max response, %; cell reporter, cycloheximide protein synthesis inhibition counterscreen; AID 2314; in the data active = max response mostly above about 13%, no sharp cut-off; inactive = mostly below about 14%; note: read at 38.3 µM for the half of the compounds with a filed dose; 0% is about no effect
Pf growth 48h – P. falciparum growth inhibition at 48 hours (one generation); AID 504832; 310,000 tested, 5.9% active; Potency, µM (doses to about 28.7 µM), for the others: at the highest dose activity change, negative = inhibition, hits mostly inhibitors; P. falciparum luciferase growth in erythrocytes, 48 h; note: potency is the fitted concentration of half-maximal effect; % is set by controls: 0 for no effect and ±100 for the full control effect
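A one-generation exposure of luciferase-tagged malaria parasites in RPMI 1640/Albumax erythrocyte culture, 37 C and 5% CO2. Inhibition is inferred from decreased luminescence after adding detection reagent.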
HCMV antiviral – inhibitors of human cytomegalovirus | activity change, negative = inhibition, % at 57.5 µM | HFF cells, HCMV-luciferase reporter, 72 h; stronger effect = lower value | AID 1259415 | 410,000 tested, 4.5% active; in the data active = activity change below about -60%; inconclusive = no clear call, values can overlap the other calls; inactive = above about -39%; note: % is set by controls: 0 for no effect and ±100 for the full control effect
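HFF cells seeded 16 h at 37C, treated with compounds, infected with luciferase-reporter HCMV at MOI 1 PFU/cell; luciferase read at 72 h post infection, normalized to buffer-only and Salinomycin controls.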
Numbers without * were called inactive; i = inactive; ? = inconclusive; / = not tested or not shown; [ ] = remark or other dose. Hits are enriched below; roughly 20% of the tested compounds scored in any of these assays. Unless noted, calls come from the whole dose curve; as a rule, active = well fitted inhibition curve with a large enough effect; inconclusive = small, poorly fitted or top-dose-only effect, or another doubt; inactive = no such curve, though single readings can be large or run the other way.

SMILES	Shiga toxin inh	Pf growth 96h	Cycloheximide cs	Pf growth 48h	HCMV antiviral
OCC[C@H]1C[C@H](O)[C@@H](O)[C@]2(OCc3ccccc32)O1	/	2.6%	/	?	-5.1
CC(=O)Oc1ccc2ccccc2c1C(NC(=O)C(C)C)c1cccc([N+](=O)[O-])c1 (stereo unspecified)	-12.7	/	-2.0	1.85µM*	-21.4
Cc1ccc(C(=O)Cn2c(NCCO)nc3ccccc32)cc1	34.8	?	-1.3	45.7%	-12.6
Cc1ccc(Cl)cc1NC(=O)C(=O)N/N=C/c1ccc2c(c1)OCO2	-11.2	?	-3.1	5.9%	-19.5
O=C(c1ccc(Br)o1)N1CCc2ccccc21	86.9*	262.2%	44.2*	360.7%	/
Cc1cc2n(n1)C(c1c[nH]c3ccccc13)Nc1ccccc1-2 (stereo unspecified)	40.8*	-14.7%	29.3*	23.7%	/
CC1CCCN(C(=O)c2ccc3c(c2)OCCO3)C1 (stereo unspecified)	/	?	/	?	2.1
Cc1ccc(NC(=O)CCCc2nnc3n(C)c(=O)c4sccc4n23)cc1C	/	/	/	/	-31.5
O=C1c2cccc3c([N+](=O)[O-])ccc(c23)C(=O)N1O	25.6	22.3%	-9.0	1.3%[0.00184 µM]	15.1
CN(C)c1ccc(C(=O)/C=C/c2ccco2)cc1	112.4*	99.6%	49.7*	169.2%	35.1
CCN(CC)S(=O)(=O)c1ccc2c(c1)nc(CN(C)C(=O)Nc1ccc(F)cc1)n2C	/	/	/	/	3.6
COc1ccc(-c2nc(C)c(CCNC(=O)c3cc(OC)c(OC)c(OC)c3)s2)cc1OC	/	/	/	/	35.5
C[C@H](CO)N1C[C@H](C)[C@@H](CN(C)Cc2ccc(C(=O)O)cc2)Oc2c(NS(=O)(=O)c3cccs3)cccc2C1=O	/	/	/	/	2.6
CC(C)(C)C1CCC(OC(=O)CN2CCCCC2)CC1 (stereo unspecified)	26.0	44.7%	-1.9	68.3%	17.4
Cc1n[nH]c(=O)n1-c1cccc(C(F)(F)F)c1	-5.5	-15.1%	-2.3	-14.0%	6.0
COc1cccc(C(=O)NCCS(=O)(=O)NC(C)CCc2ccccc2)c1 (stereo unspecified)	/	?	/	?	-34.2
COc1ccc(C2c3[nH]c4ccccc4c3C[C@H]3C(=O)N(c4ccccc4C(=O)N4CCC[C@@H]4C(=O)O)C(=O)N23)cc1 (stereo partly specified)	/	?	/	11.7µM*	36.4
CCC(C)(C)n1nnnc1CN(Cc1cc2cc(OC)ccc2[nH]c1=O)C1CCCC1	8.0	24.4%	-3.6	?	-8.2
c1cc(-c2cccs2)nc(-c2cccs2)c1	52.7*	13.2%	45.6*	23.6%	-23.9
CCCCN1C(=O)N(c2nnc(C(C)(C)C)s2)C(O)C1c1ccc(C)cc1 (stereo unspecified)	29.9	10.4µM*	16.7*	8.28µM*	46.3
Cc1cc(C)cc(N(CCC#N)C(=O)COC(=O)c2ccc(OCc3c(C)noc3C)cc2)c1	/	10.4µM*	/	?	-0.2
CN(C)S(=O)(=O)c1cccc(COC(=O)Cc2c(F)cccc2Cl)c1	26.8	-29.8%	13.7*	?	55.8
COc1ccc(CC(=O)Nc2nnc(C(C)(C)C)s2)cc1OC	-3.8	4.65µM*	-3.1	-14.5%	-28.4
O=C1C=C(N2CC2)c2ccccc2C1=O	/	/	/	/	-22.7
COc1ccc(NC(=O)Nc2ccc3c(c2)C(=O)N([C@H](C)CO)C[C@H](C)[C@@H](CN(C)C(=O)Nc2ccc(C(F)(F)F)cc2)O3)cc1	/	/	/	/	-14.2
SMILES	Shiga toxin inh	Pf growth 96h	Cycloheximide cs	Pf growth 48h	HCMV antiviral
COc1ccc(-c2nc(NC(=O)C3CC(=O)N(c4ccc5c(c4)OCCO5)C3)sc2C)cc1 (stereo unspecified)	40.6	?	28.2*	30.7%	-96.1*
OC[C@@H]1[C@@H](c2ccc(F)cc2)C(c2ccc(F)cc2)=NN1c1ccccc1	i	/	0.2	/	/
COc1ccccc1N1CCN(C2CCN(C(=O)c3cccs3)CC2)CC1	20.9	-3.9%	-0.7	-6.0%	8.5
COC(=O)c1cccc(NC(=O)CSc2nnc(C3CC3)n2C)c1	-14.4	17.7%	-4.0	1.8%	8.6
O=C(c1cc2ccccc2o1)N1CCN(c2ccccn2)CC1	-14.9	13.1µM*	-1.0	4.65µM*	15.1
COc1ccc(-n2nc(C(=O)NCC(=O)N3CCC(C)CC3)c3ccccc3c2=O)c(OC)c1	40.1	22.5%	16.4*	?	-8.2
CC(C)CCC(CC(C)O)c1n[nH]c(=S)n1-c1ccccc1 (stereo unspecified)	-9.1	2.33µM*	9.1	-1.3%	13.0
O=C(CC1CCCCC1)N1CCCC(c2nc(-c3ccc(S(=O)(=O)N4CCCC4)cc3)no2)C1 (stereo unspecified)	-6.3	?	-6.3	/	-70.6*
O=C(O)COc1ccc(/C=C/C(=O)c2ccc3ccccc3c2)cc1	19.6	?	14.1	-29.7%	/
CC1COc2ccccc2N1S(=O)(=O)c1ccc(Cl)cc1 (stereo unspecified)	-4.0	?	6.3	10.4µM*	-5.8
COC(=O)c1[nH]c2ccc(Cl)cc2c1NC(=O)CN1CCC(C(N)=O)CC1	-9.3	?	-6.7	11.7µM*	-2.2
Clc1ccc(C=Cc2ccccn2)cc1	/	/	/	/	-19.7

High-throughput results: PubChem BioAssay, National Center for Advancing Translational Sciences (NCATS)
